Compounds without any hit were thinned out: in the full panel of roughly 83,000, 20% have a hit.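 Cells were grown in 96-well plates and exposed to the test compound at a single concentration for 48 hours; results are reported as percent growth, with values below 10 considered active.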 Unmarked numbers belong to inactive results. Calls of active or inactive are those of the source.
Experiments:
Experiment in all cases: NCI-60 one-dose screen, 48 h (100 = growth as untreated, 0 = no growth, -100 = all killed)
Conditions in all cases: 10 µM unless noted
DU-145 prostate = system: DU-145 prostate
K-562 leukemia = system: K-562 leukemia
MALME-3M melanoma = system: MALME-3M melanoma
MDA-MB-231 breast = system: MDA-MB-231 breast
RXF 393 renal = system: RXF 393 renal
SF-268 CNS = system: SF-268 CNS
SF-295 CNS = system: SF-295 CNS
SF-539 CNS = system: SF-539 CNS
UACC-257 melanoma = system: UACC-257 melanoma
M14 melanoma = system: M14 melanoma
HCT-15 colon = system: HCT-15 colon
HT29 colon = system: HT29 colon
SNB-75 CNS = system: SNB-75 CNS
SNB-19 CNS = system: SNB-19 CNS
U251 CNS = system: U251 CNS
PC-3 prostate = system: PC-3 prostate
SK-MEL-5 melanoma = system: SK-MEL-5 melanoma
UACC-62 melanoma = system: UACC-62 melanoma
LOX IMVI melanoma = system: LOX IMVI melanoma
SK-MEL-28 melanoma = system: SK-MEL-28 melanoma

| Compound | growth (DU-145 prostate) | growth (K-562 leukemia) | growth (MALME-3M melanoma) | growth (MDA-MB-231 breast) | growth (RXF 393 renal) | growth (SF-268 CNS) | growth (SF-295 CNS) | growth (SF-539 CNS) | growth (UACC-257 melanoma) | growth (M14 melanoma) | growth (HCT-15 colon) | growth (HT29 colon) | growth (SNB-75 CNS) | growth (SNB-19 CNS) | growth (U251 CNS) | growth (PC-3 prostate) | growth (SK-MEL-5 melanoma) | growth (UACC-62 melanoma) | growth (LOX IMVI melanoma) | growth (SK-MEL-28 melanoma) |
| --- | --- | --- | --- | --- | --- | --- | --- | --- | --- | --- | --- | --- | --- | --- | --- | --- | --- | --- | --- | --- |
| CN1CCN(CCOc2ccc(-c3cnc4c(-c5cccc(F)c5F)cnn4c3)cc2)CC1 | 8.58% (active) | -31.3% (active) | -44% (active) | 85% | 97% | 25.3% | -3.66% (active) | -72.5% (active) | -19.1% (active) | -78.9% (active) | -8.62% (active) | -46.1% (active) | 115% | 8.04% (active) | -32.4% (active) | 90.5% | -32.4% (active) | -36.1% (active) | -95.8% (active) | -18.7% (active) |
| Cc1cc2c(cc1C)N(C(=O)CCl)CC(=O)N2 | 78.6% | 2.9% (active) | 9.7% (active) | 51.3% | 31.2% | 60.9% | 99.5% | 93.2% | 59.5% | 55% | 7.57% (active) | -60% (active) | 74.4% | 88% | 14.4% | 71.2% | 43.8% | 70.7% | -9.81% (active) | 77.1% |
| O=C1/C=C/[C@@H](O)[C@@H]2C[C@@H](O)C[C@H]2/C=C/CCC[C@@H](O)CCO1 | 105% | 105% | 60.9% | 113% | 52.4% | 85.6% | 89.2% | 101% | 49.3% | 77.8% | 107% | 91.6% | 41.2% | 104% | 92.3% | 90.6% | 22.9% | 110% | 94.7% | 28.7% |
| COc1ccc(C#Cc2ccc(=O)oc2-c2cc(OC)c(OC)c(OC)c2)cc1O | 58.5% | 16.8% | 38.8% | 59.9% | 57.8% | 69.7% | 23.5% | 47.6% | 53% | 33.9% | 30.7% | 33.9% | 40.1% | 54.6% | 39.7% | 40.6% | 24.5% | 44% | 41.4% | 59% |
| c1ccc(CCNc2c3ccccc3nc3ccccc23)cc1 | 37.9% | 25% | 57.1% | 43.3% | 35.3% | 66.5% | 34.9% | 28.1% | 55.2% | 42.7% | 23.3% | 22.1% | 67.6% | 39.5% | 41.1% | 35.7% | 64.7% | 53.2% | 17.6% | 67.7% |
| C=CCC(CCCC)(C(=O)OCC)C(=O)OCC | 121% | 104% | 106% | 105% | 105% | 113% | 113% | 100% | 100% | 96.8% | 96% | 102% | 77.2% | 99% | 102% | 94.8% | 113% | 99.6% | 99.7% | 115% |
| CN(CCCNC(=O)CCOCCOCCOCCNC(=O)Cc1ccc2ccc3cccc4ccc1c2c34)CCCNc1cc(-c2ccc3ccccc3c2)nc2ccccc12 | -95.8% (active) | -88.3% (active) | -69.6% (active) | -70.7% (active) | -37.7% (active) | -82.9% (active) | -71.1% (active) | -98.6% (active) | -70% (active) | -89.7% (active) | -77.5% (active) | -87.6% (active) | -95.7% (active) | -95.1% (active) | -70.7% (active) | -93.6% (active) | -96% (active) | -65.9% (active) | -43.7% (active) | -94% (active) |
| O=C(CCl)NNc1nccc(Nc2ccc(S(=O)(=O)Nc3ccncc3)cc2)n1 | 32.1% | 17.6% | 32.2% | 46.7% | 48.2% | 37.6% | 67.7% | 5.24% (active) | 52.1% | 45.2% | 22.2% | 27.4% | 54.7% | 31.1% | -9.06% (active) | 56% | 7.95% (active) | 31.4% | 17.6% | 53.7% |
| O=C(CCCCCCN1CC(=O)N2[C@H](c3ccc(Cl)cc3)c3[nH]c4ccccc4c3C[C@@H]2C1=O)NO | 72.2% | 25.2% | 23% | 68.9% | 65.7% | 85.1% | 85.6% | 57% | 36.4% | 61.7% | 109% | 67.5% | 30.2% | 69.6% | 53% | 48.2% | 43.8% | 21% | 27.1% | 45.3% |
| O=C(Cc1ccc(NC(=O)c2cccc(Cl)c2)cc1)NCc1ccccc1 | 86.1% | 13.9% | 61.3% | 60.8% | 65% | 61.7% | 41.3% | 36.7% | 69.1% | 18.7% | 27.1% | 8.25% (active) | 29.7% | 47.5% | 33.3% | 48.8% | 7.53% (active) | 37.2% | 39.6% | 58.9% |
| COc1ccc(C(=O)/C=C/c2ccc(N3CCCCC3)cc2)cc1OC | 95.4% | 76% | 104% | 91.8% | 107% | 95.3% | 95.2% | 98.2% | 82.8% | 89.4% | 94.9% | 95.1% | 84.3% | 91.3% | 95.6% | 81% | 90.4% | 75.3% | 97.1% | 102% |
| COc1cccc(/C=C/C(=O)c2cc3c(N)c(C(=O)Nc4cccc5ccccc45)sc3nc2C)c1 | 7.62% (active) | 10.4% | 33.5% | -3.88% (active) | -31.6% (active) | 15.3% | 15.5% | -67.3% (active) | 61.7% | 2.46% (active) | -23.1% (active) | -11.2% (active) | -16.4% (active) | -18.8% (active) | -11.4% (active) | 27.7% | -19.7% (active) | -18.3% (active) | -66.8% (active) | 39.2% |
| Cc1ccc(C2CC(c3nc(-c4ccc(Cl)cc4)oc3C)=NN2C(=O)c2ccncc2)cc1 (stereo not given) | 93.1% | 84.2% | 90.9% | 71.6% | 74.8% | 81.6% | 87.9% | 89.5% | 97.1% | 93.8% | 83.7% | 86.9% | 82.1% | 77.2% | 87.7% | 73.2% | 92.4% | 72.3% | 86% | 92.4% |
| CC(=O)Oc1ccc(OC(C)=O)c2ccccc12 | 116% | 49.6% | 107% | -45.5% (active) | 87.1% | 87.5% | 105% | 99.9% | 78.1% | 105% | 99.1% | 107% | 105% | 91.9% | 89% | 54.8% | 60.2% | 78% | 81.2% | 111% |
| CCN(CC)Cc1cc(Nc2ccnc3cc(Cl)ccc23)ccc1O | 97.4% | 87.1% | 104% | 72.3% | 97.4% | 77.8% | 93.4% | 85.6% | 112% | 91.2% | 68% | 81.2% | 83.4% | 88.7% | 89.4% | 93.2% | 96.7% | 92.7% | 85.8% | 94.9% |

From PubChem BioAssay (NCI)
